# High-throughput results as filed in PubChem BioAssay.
# IDE inh = inhibits human insulin-degrading enzyme in HEK cells. P14735. FAbetaB cleavage, fluorescence polarization. inhibition, % at 5.59 µM. actives 0.41% (n = 320,000);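 active = percent inhibition above the average of all tested compounds plus 3 SD, set per screening campaign, cut at about 16% in these data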;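 also: IDE supplied by intact live HEK cells; FP after avidin binding of uncleaved biotin substrate so inhibition keeps polarization high; 0% = DMSO wells and 100% = 60 µM reference IDE inhibitor Ii1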
# TPT1 inh = blocks Candida albicans tRNA 2'-phosphotransferase | recombinant caTPT1, FP RNA substrate dephosphorylation | inhibition, % at 5 µM | actives 0.81% (n = 300,000);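 active = inhibition above the mean of all tested compounds plus 3 SD, set per screening campaign, cut at about 24% in these data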;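 also: plate controls were DMSO alone for no effect and ferristatin control at 100 nM for full effect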
# IDE act = activators of human insulin-degrading enzyme in cells; AID 493087; activation, % at 5.96 µM; HEK cells, FAbeta-B cleavage, fluorescence polarization; 0% vehicle, 100% cell-free pure enzyme wells; actives 0.073% (n = 340,000);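 active = activation above the mean of all tested compounds plus 3 SD, set per screening campaign, cut at about 17% in these data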
# CRFR2-BP antag = antagonists of CRF-binding protein/CRF-R2 receptor complex; AID 588475; actives 0.59% (n = 350,000); inhibition, % at 11.8 µM; HEK293 CRF-R2/CRF-BP, CRF-induced calcium fluorescence;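 active = inhibition of the ligand-induced calcium signal above about 50% at the single tested concentration, limit read from the data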
# Myeloid diff 2 = myeloid differentiation induction | calls only at 10 µM | ER-HoxA9 myeloid progenitors, lysozyme-GFP differentiation, flow cytometry | actives 1% (n = 360,000);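 active = normalized GFP-positive differentiation at or above the plate's own cutoff, the solvent-only control mean plus 3 SD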;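 also: cells exposed to compound for four days before flow analysis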
# CRFBP-R2 agonist = agonists of human CRF-binding protein/CRF-R2 receptor complex; HEK293 CRF-R2/CRF-BP, calcium dye fluorescence (FLIPR); percent of saturating CRF peptide response; activation, % at 13.2 µM; actives 0.46% (n = 350,000); AID 588473;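 active = activation of at least 50%, plus an integration ratio under a set limit after plate pattern correction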;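 also: plate controls were neutral control wells without compound for no effect and CRF at EC100 for full effect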
# Myeloid diff = myeloid differentiation induction. shares compounds with Myeloid diff 2. ER-HoxA9 myeloid progenitors, GFP/Mac1 double-positive flow. calls only. actives 2% (n = 2,300);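 active = share of green or green-and-red cells above 9 and 9% in run 1 or 4 and 3% in run 2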
# GFP autofluor = counter-screen for myeloid differentiation promoters: compound fluorescence; fluorescence response, % (concentration not given with the values); actives 7.4% (n = 2,300); shares compounds with Myeloid diff 2; ER-HoxA9 myeloid progenitors, no estrogen, GFP autofluorescence flow cytometry; vehicle wells 0%, positive control 100%;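 active = over 5% cells positive for green fluorescent reporter, or over 2% positive for both it and APC stain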;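 also: range taken on the double positive population between DMSO and positive control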
# * = called active by the depositor; i = inactive; x = no result shown; + = active, no number. Compounds with a hit are over-represented: about 2.6% of the library has one in this group of screens.
SMILES,IDE inh,TPT1 inh,IDE act,CRFR2-BP antag,Myeloid diff 2,CRFBP-R2 agonist,Myeloid diff,GFP autofluor
C[C@@H]1CN([C@H](C)CO)C(=O)CCCn2nncc2CO[C@H]1CN(C)Cc1ccccc1,x,x,x,15,i,3,x,x
COc1ccccc1NC(=O)N1CCN(c2ccccc2F)CC1,-1,8,-3,-7,i,-1,i,0
COc1ccc2cnn(CCOc3cc(C)ccc3C(C)C)c(=O)c2c1OC,-7,2,3,31,+,-4,i,0
O=C(NC1CCCCC1)C(c1ccco1)N(Cc1ccco1)C(=O)c1ccco1 (stereo not given),3,-2,-4,22,i,-4,i,0
CCC(C)NC(=O)Cn1c(=O)n(-c2ccccc2)c(=O)c2ccc(C(=O)NCc3ccco3)cc21 (stereo not given),-4,-1,4,0,i,1,x,x
CC1CCN(C(=S)Nc2cccc(S(=O)(=O)N(C)C)c2)CC1,2,-1,-1,7,+,-2,i,0
CC1=C(C(=O)N(C(C)C)C(C)C)CC(CC(=O)NC2CCCC2)C(=O)N1Cc1ccccc1 (stereo not given),x,x,x,-1,i,6,x,x
CC(C)(C)CC(C)(C)NC(=O)CSCC(=O)Nc1ccc2ccccc2c1,8,2,-4,-51,i,8,x,x
Cc1ccc(C)c(Nc2nc(-c3ccncc3)nc3ccccc23)c1,4,1,1,-29,i,-1,x,x
O=C(NCC(c1ccco1)N1CCN(c2ccccc2F)CC1)c1ccc2c(c1)OCO2 (stereo not given),1,2,2,10,i,-1,x,x
C=CCn1c(N)cc(=O)nc1SCC(=O)NC(C)c1ccccc1 (stereo not given),-1,1,1,1,i,0,i,0
Cc1ncc(COCc2ccccc2)c(CO)c1OCc1ccccc1,x,x,5,36,i,-1,x,x
CSc1cc(C)n(-c2ccccc2)c(=S)c1C(C)=O,1,-3,3,-3,i,-1,x,x
Cc1ccccc1NC(=O)CCC(=O)N/N=C/c1ccncc1,-1,0,8,4,i,-1,x,x
CC(C)CC1NC(=O)N(CC(=O)N(C)C2CCCCC2)C1=O (stereo not given),4,x,4,2,i,-1,x,x
O=C(NCCCc1ccc(F)cc1)C1CCC(=O)N(CCN2CCOCC2)C1 (stereo not given),-6,-1,7,-6,i,0,x,x
COc1cc(NC(=O)c2cc3nc(C4CC4)cc(C(F)(F)F)n3n2)c(OC)cc1Cl,5,-3,3,-10,i,7,i,0
CC(=O)c1cc2c(cc1NC(=O)CN1CCOCC1)OCO2,5,2,-1,0,+,1,i,0
CC(=O)c1c(C)n(CC(=O)NCc2ccc3c(c2)OCO3)c2ccccc12,4,-2,-1,24,+,-3,i,98*
Cn1c(-c2ccccc2)cnc1SCC(=O)N1CCCc2ccccc21,-4,-1,5,-5,i,-1,x,x
Cc1ccc(C2(C)NC(=O)N(CC(=O)Nc3cc(S(=O)(=O)N4CCCCC4)ccc3OC(C)C)C2=O)cc1 (stereo not given),-3,4,0,9,+,2,i,0
CCC(C(=O)Nc1c(C)cccc1C)n1c(-c2cnc(C)cn2)nc2ccccc21 (stereo not given),x,x,x,x,i,x,x,x
CCOC(=O)c1c(C)[nH]c(C(=O)OCC(=O)NCCc2ccc(OCC)c(OCC)c2)c1C,1,-1,0,0,+,-3,i,0
CCCCN(CCCC)S(=O)(=O)c1ccc2[nH]c(=O)[nH]c2c1,-2,0,-3,20,i,2,x,x
O=C(COc1ccccc1Br)NCc1ccco1,-7,-3,4,5,i,1,x,x
NNC(=O)c1csc(-c2ccccc2)n1,2,-1,6,12,+,-1,i,0
